Source: PubChem BioAssay (National Center for Advancing Translational Sciences (NCATS))
FMDV inh: High Throughput Screening for Foot and Mouth Disease Virus Antivirals. 1.2% of 410,000 active. FMDV antiviral cell-based qHTS. Potency, µM (highest dose often 57.9 µM), inactives show top-dose activity change, negative = inhibition, usual class: inhibitors. AID 1159524, 2015; calls by dose curve; tested in HEK293T cells; also: read-out not given here; potency is read from the fitted curve at half-maximal effect; nearly all actives have a fitted effect of over 45% in size
AmpC detergent: qHTS Inhibitors of AmpC Beta-Lactamase (assay with detergent); AmpC hydrolysis of nitrocefin, absorbance 480 nm, 0.01% Triton; Potency, µM (highest dose often 114 µM), without a hit: top-dose activity change, negative = inhibition, actives largely listed as inhibitors; P00811; AID 485294, 2010; 0.041% of 370,000 active;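 also: potency is read from the fitted curve at half-maximal effect; 0% = no-compound wells and -100% = no-enzyme wells; nearly all actives have a fitted effect of over 25% in size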
Target sequence (P00811 whole entry, looked up): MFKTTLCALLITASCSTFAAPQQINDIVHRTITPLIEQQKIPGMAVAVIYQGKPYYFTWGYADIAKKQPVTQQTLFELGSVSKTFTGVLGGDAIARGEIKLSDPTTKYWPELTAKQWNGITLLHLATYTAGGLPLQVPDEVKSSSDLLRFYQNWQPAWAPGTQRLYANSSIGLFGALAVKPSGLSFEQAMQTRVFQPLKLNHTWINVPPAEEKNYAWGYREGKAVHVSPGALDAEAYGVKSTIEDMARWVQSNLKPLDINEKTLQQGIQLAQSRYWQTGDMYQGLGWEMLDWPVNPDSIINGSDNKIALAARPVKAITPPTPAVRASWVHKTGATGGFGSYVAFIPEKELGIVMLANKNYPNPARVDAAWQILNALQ
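AmpC (5.3 nM in the dispensed reagent) in 20 mM phosphate pH 7.0 with 0.01% (detergent screen) or 0.0001% Triton X-100 was preincubated with compounds for 15 min at room temperature. Nitrocefin was then added from an 800 uM solution, and hydrolysis was followed at 480 nm.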
HCV inhibitor: qHTS Assay for Inhibitors of Hepatitis C Virus (HCV); Huh7.5.1 HCVcc-Cre infection, luciferase reporter, 44 h; Potency, µM (highest dose often 41.8 µM), for inactives: top-dose activity change, negative = inhibition, most hits filed as inhibitors; 3.4% of 340,000 active; also: potency is read from the fitted curve at half-maximal effect
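HCVcc-Cre virus at an moi near 0.5 was added right after compound to cells cultured 4 h from seeding (1,000 cells/well). Luciferase activity was determined 44 h later, 15 min after substrate addition at RT.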
HCMV antiviral: qHTS Assay for inhibitors of the human cytomegalovirus (HCMV); 4.5% of 410,000 active; HFF cells, HCMV-luciferase reporter, 72 h; active compounds read low; activity change, negative = inhibition, % at 57.5 µM; in the data active = activity change below about -60%; inconclusive = no clear call, values can overlap the other calls; inactive = above about -39%
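Steps: HFFs plated, 16 h 37C; compounds added; HCMV-luciferase added to MOI 1 PFU/cell; 72 h 37C; OneGlo reagent, 5 min room temperature; luminescence read, normalized to controls.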
AmpC no deterg: qHTS Inhibitors of AmpC Beta-Lactamase (assay without detergent); Potency, µM (titrated, usually from 57.1 µM), for the others: at the top dose activity change, negative = inhibition, usual class: inhibitors; AmpC nitrocefin hydrolysis, absorbance 480 nm, 0.0001% Triton; 0.52% of 330,000 active; AID 485341, 2010; P00811;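 also: potency is read from the fitted curve at half-maximal effect; plate controls were no compound for no effect and no enzyme for full effect; nearly all actives have a fitted effect of over 20% in size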
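20 mM phosphate pH 7.0 + 0.01% (detergent screen) or 0.0001% Triton X-100; 5.3 nM AmpC reagent; cpd preinc 15 min RT; nitrocefin (800 uM stock) to start; A480 q20 s × 4 min; Activity was normalised to no-enzyme and no-compound control wells.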
Starred values were filed as active, the others as inactive. An excerpt weighted towards active compounds, which were near 7.3% of everything screened. Unless noted, calls follow the shape of the dose curve; as a rule, active = well fitted curve in the direction sought with a large enough effect; inconclusive = small, poorly fitted or top-dose-only effect, or another doubt; inactive = no such curve, though single readings can be large; an effect the other way counts as inactive or inconclusive. Unless noted, % is scaled to controls: 0 for no effect and ±100 for the full control effect.

Cc1cccc(C(=O)N2CCCCC2CCN2CCCCC2)c1 (stereo not given) was read as FMDV inh 0%, AmpC detergent 18% and HCMV antiviral 6.
`Cc1cc(C)cc(OCC(=O)N(Cc2ccc(N(C)C)cc2)C2CCS(=O)(=O)C2)c1` (stereo not given) gave FMDV inh -19%, AmpC detergent 2%, HCV inhibitor 23%, HCMV antiviral 28 and AmpC no deterg 103%.
Screening CN(C)CCCN(Cc1cc2cc3c(cc2[nH]c1=O)OCO3)C(=S)Nc1ccccc1 returned FMDV inh -17%, AmpC detergent 2%, HCV inhibitor inconclusive, HCMV antiviral 41 and AmpC no deterg -11%.
Screening COC(=O)C1=CN(c2ccc(OC)cc2)C=C(C(=O)OC)C1c1ccc(C)c([N+](=O)[O-])c1 returned FMDV inh inconclusive, AmpC detergent -6%, HCV inhibitor inconclusive, HCMV antiviral -78* and AmpC no deterg -5%.
For COc1cccc(C(=O)C2CCCN(Cc3cccc(-n4nc(C)cc4C)c3)C2)c1 (stereo not given) the results were FMDV inh inconclusive, AmpC detergent 7%, HCV inhibitor 35µM*, HCMV antiviral 6 and AmpC no deterg 147%.
`COC(=O)CN1C(=O)[C@@H]2[C@H](C1=O)[C@@H]1CC(C(=O)OC)=C[C@@H](C(=O)OC)[C@@H]3C1=C(C(=O)[C@@]3(C)NC(=O)c1ccccc1)[C@@H]2C` gave FMDV inh -9%, HCV inhibitor -21% and HCMV antiviral -66*.
`Cc1cc(N2CCCC2)c(F)cc1/C=C\[N+](=O)[O-]` gave FMDV inh 22µM*, AmpC detergent 5%, HCV inhibitor 5%, HCMV antiviral -4 and AmpC no deterg 24%.
`O=[N+]([O-])c1ccccc1-c1cc(-c2ccccc2)cc(-c2ccccc2)[n+]1Cc1ccccc1Cl` gave FMDV inh inconclusive, AmpC detergent -8%, HCV inhibitor 3.5µM*, HCMV antiviral -97* and AmpC no deterg 94%.
Screening CCOc1cc(/C=C2\C(=O)N(c3nc(-c4ccc(Br)cc4)cs3)N=C2c2ccccc2)ccc1O returned FMDV inh 5.6µM*, AmpC detergent -9%, HCV inhibitor -21% and AmpC no deterg 16µM*.
C=CCN1[C@@H](C)[C@H](c2ccccc2)Oc2cccc(NCC(C)C)c2S1(=O)=O was read as HCMV antiviral -23.
For CN1CCN(C(=O)CN2C(=O)NC(C)(c3ccc4ccccc4c3)C2=O)CC1 (stereo not given) the results were FMDV inh -14%, AmpC detergent -5%, HCV inhibitor -16%, HCMV antiviral inconclusive and AmpC no deterg 1%.
Cc1noc(C)c1NC(=O)N(C)C[C@H]1Oc2ccc(NC(=O)NC(C)C)cc2C(=O)N([C@H](C)CO)C[C@@H]1C was read as FMDV inh -20%, HCV inhibitor 8%, HCMV antiviral 9 and AmpC no deterg -23%.
O=C(N/N=C/c1c(O)ccc2ccccc12)c1ccc(Br)o1 was read as FMDV inh 55%, AmpC detergent inconclusive, HCV inhibitor 3.5µM*, HCMV antiviral -99* and AmpC no deterg -45%.
O=C(Nc1ccccn1)c1nc(-c2ccccc2)n(-c2ccccc2)n1 was read as FMDV inh -15%, AmpC detergent 4%, HCV inhibitor 1%, HCMV antiviral inconclusive and AmpC no deterg 0%.
For CC(=O)c1c(O)n(-c2cccc(Cl)c2)c(=O)[nH]c1=O (tested in a mixture with another compound) the results were FMDV inh -25%, AmpC detergent -4%, HCV inhibitor 2%, HCMV antiviral 6 and AmpC no deterg -25%.
O=C(Nc1ccc(Br)c(C(F)(F)F)c1)c1ccccc1 was read as FMDV inh -24%, AmpC detergent -17%, HCV inhibitor -27%, HCMV antiviral -90* and AmpC no deterg -51%.
`CC1=C(O)C(=O)C=C2C1=CC=C1[C@]2(C)CC[C@@]2(C)C3C[C@](C)(C(=O)O)CC[C@@]3(C)CC[C@@]12C` (stereo not given in full) gave FMDV inh 4µM*.
